An excerpt weighted towards active compounds, which were near 1.6% of everything screened.
Epigenetic mod: derepresses silenced GFP locus in mouse C127i cells; mouse C127i GFP locus derepression, cytometry, 30 h; 0.09% of 68,000 active; AID 597; Potency, µM (doses to about 46.1 µM), inactives show at the top dose GFP derepression (activation); note: % of control where 0% means no effect
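Murine C127i mammary cells carrying a silenced, stably integrated CMV-driven GFP reporter were treated with compound for 30 hours at 37 C. After PBS washes, GFP-positive cells were counted by laser-scanning microplate cytometry.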
HBB splicing: modulators of hemoglobin beta chain splicing | HBB splicing reporter cell assay, activation; EGFP reporter with mutant IVS2-654 intron; response scale: normalised to 500 nM splice-correcting PNA | Potency, µM (top dose mostly 46.1 µM), inactives show at the top dose activation, actives largely listed as activators | 0.06% of 65,000 active; note: potency is the fitted concentration of half-maximal effect; 0% is about no effect
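Compounds were applied for 2 days to HeLa EGFP-654 cells, 500/well in Optimem with 2% FCS. The reporter's EGFP is disrupted by mis-splicing of beta-globin intron IVS2-654. Readout: summed well GFP fluorescence from 488 nm laser scanning; reference was 500 nM antisense […] 654 PNA.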
Ub-GFP proteasome: proteasome inhibitors stabilizing ubiquitin-GFP reporter; Potency, µM (doses to about 45.9 µM), for the others: at the top dose activation (GFP accumulation), hits mostly activators; Ubiquitin-GFP reporter cells, proteasome inhibition, GFP fluorescence; response scale: untreated = 0%, 10 µM MG-132 = 100%; 67,000 tested, under 10 active; active = well fitted activation curve with a large enough effect, not every such curve was filed as active; inconclusive = small, poorly fitted or top-dose-only effect, or another doubt; inactive = no such curve, though single readings can be large or run the other way; note: potency is the fitted concentration of half-maximal effect
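Proteasome block read as GFP accumulation: ubiquitin(G76V)-GFP U2OS cells exposed to compound (2.9 nM–46 uM) for 4 hr at 37 C. Normalization used untreated cells as 0% and 10 uM MG-132 as 100%; concentration-response curves fitted.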
p53ts 32C tox: p53ts cell cytotoxicity, permissive temperature | 0.93% of 130,000 active | AID 924 | Potency, µM (top dose mostly 46.1 µM), for inactives: at the highest dose activity change, negative = cytotoxicity, usual class: cytotoxic | H1299-p53A138V at 32C, ATP luminescence viability, 24 h;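 note: potency is the fitted concentration of half-maximal effect; 0% = DMSO and -100% = full killing by reference compound; nearly all actives have a fitted effect of over 55% in size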
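H1299-p53 A138V cells (temperature-sensitive p53) exposed 24 h to up to 46 uM compound at 32C, where p53 is wild-type in conformation. Viability read as ATP luminescence and normalised to DMSO and 100 uM tamoxifen. AC50 fitted with the Hill equation.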
p53ts 39C kill: kills p53ts cells at the nonpermissive temperature. 1.5% of 130,000 active. H1299-p53A138V viability at 39C, ATP luminescence, 24 h. Potency, µM (series often up to 46.1 µM), inactives show top-dose activity change, negative = cell killing, usual class: cytotoxic; note: potency is the fitted concentration of half-maximal effect; % is set by controls: 0 for no effect and ±100 for the full control effect; nearly all actives have a fitted effect of over 55% in size
Peg3 imprint: inducers of genomic imprint erasure in mouse ES cells. mouse ES Peg3-LacZ reporter, beta-gal luminescence, 40 h. 0.02% of 110,000 active. AID 1948. Potency, µM (series often up to 60.7 µM), for inactives: at the top dose activity change, positive = activation, hits mostly activators; note: potency is the fitted concentration of half-maximal effect
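Readout: BetaGlo luminescence (5 min, room temp) for LacZ from the normally silent maternal Peg3 allele in female Peg3LacZ-Neo ES cells. Cells 300/well, 40 h, 37C, 5% CO2. Data normalized per plate to negative controls.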
* = called active by the depositor; ? = inconclusive; / = no result shown; [ ] = remark or other dose. Unless noted, calls come from the whole dose curve; as a rule, active = well fitted curve in the direction sought with a large enough effect; inconclusive = small, poorly fitted or top-dose-only effect, or another doubt; inactive = no such curve, though single readings can be large; an effect the other way counts as inactive or inconclusive.

SMILES | Epigenetic mod | HBB splicing | Ub-GFP proteasome | p53ts 32C tox | p53ts 39C kill | Peg3 imprint
N#Cc1c(C(F)(F)F)cc(-c2ccco2)nc1SCc1ccncc1 | 18% | 22%[57.5 µM] | -8% | -9% | -19% | -9%
Cc1nc2ccccc2c(=O)n1/N=C/c1cn(-c2ccccc2)nc1-c1cccs1 | -2% | 0%[57.5 µM] | -3% | -18% | -26% | 3%
Oc1ccc(NCc2ccc(OCc3ccccc3)cc2)cc1 | / | / | / | ? | 20µM* | -54%[10.9 µM]
Cc1ccc(NC(=O)C2CCN(c3nnc(C)c4c(C)n(-c5ccccc5)nc34)CC2)cc1Cl | / | / | / | 10% | 31% | 2%[10.9 µM]
CC1C(=O)Nc2ccc(S(=O)(=O)N3CCCCC3)cc2NC1=O (stereo not given) | / | / | / | -6% | -5% | -8%[10.9 µM]
COc1ccc(C(=O)Nc2ccc(C)cn2)c(OC)c1 | -1% | 2% | -4% | 0.5µM* | 0.63µM* | -89%
O=C(Nc1ccc2c(c1)OCO2)c1ccc(CN2CCOCC2)cc1 | -2% | -1% | 10% | 13µM* | ? | -21%
Cc1c(/C=C/C(=O)c2ccc(Cl)s2)cnn1C | / | / | / | -3% | -4% | /
Cc1ccccc1C(=O)Nc1ccc2c(c1)OCO2 | 0% | / | 4% | 10µM* | 13µM* | /
COc1ccc(Cn2c(=O)c3ccccc3n3c(-c4cccc(OC)c4OC)nnc23)cc1 | / | / | / | -6% | 3% | -18%[10.9 µM]
O=C(Nc1nc2c(s1)C(=O)CCC2)c1ccccc1 | 6% | 1% | 8% | 13µM* | 16µM* | -93%
CNC(=O)c1ccc(NC(=O)c2nsc3ccccc23)cc1 | / | / | / | 7.9µM* | 7.9µM* | -70%[10.9 µM]
O=C(O)c1cccc(COc2ccc(CO)cc2Cl)c1 | 6% | 0% | -5% | 5µM* | 4µM* | -93%
Cc1ccccc1Nc1c(-c2ccc(N3CCOCC3)cc2)nc2ncccn12 | / | / | / | 13µM* | 4µM* | -9%[10.9 µM]
O=C(Nc1cccc(-c2nc3ncccc3o2)c1)c1ccc(-c2cccc(Cl)c2Cl)o1 | / | / | / | 10µM* | 13µM* | -13%[10.9 µM]
CC(=O)Nc1cccc2c1C(=O)N(c1cccc(C)c1)C2=O | / | / | / | -6% | 12% | /
COc1ccc(CNC(=O)C(C#N)c2nc3ccccc3nc2N2CCN(C)CC2)cc1 (stereo not given) | 3% | -1% | 6% | 9% | -6% | -11%
CCOc1ccc(-c2cc(C(=O)NCc3ccc(C)cc3)c3ccccc3n2)cc1 | / | / | / | 4% | -24% | -3%[10.9 µM]
COc1ccc(CCNc2oc(COc3ccc(Cl)cc3)nc2C#N)cc1OC | / | / | / | 22µM* | ? | -8%[10.9 µM]
O=C(NCc1cccc(F)c1)c1ccc(NC(=O)c2nsc3ccccc23)cc1 | / | / | / | 11µM* | 10µM* | 7%[10.9 µM]
CCc1nnc(SCc2ccc(F)cc2Cl)c2cc3sccc3n12 | / | / | / | 3% | 7% | -13%[10.9 µM]
O=C(Nc1ccc(CN2CCCCC2)cc1)c1ccc2c(c1)OCO2 | -3% | 0% | 4% | -7% | -15% | -28%
CC1=CC(C)(C)Nc2ccc(OC(=O)c3ccco3)cc21 | ? | -2%[9.22 µM] | 3% | ? | ? | -33%
CC(C)CS(=O)(=O)c1oc(-c2ccc(F)cc2)nc1S(=O)(=O)c1ccccc1 | / | / | / | 10µM* | 2.5µM* | -42%[10.9 µM]
COc1ccc(C2=C(Nc3ccc(C)cc3C)c3ccccc3C2=O)cc1 | / | / | / | 17% | -17% | -5%[10.9 µM]
SMILES | Epigenetic mod | HBB splicing | Ub-GFP proteasome | p53ts 32C tox | p53ts 39C kill | Peg3 imprint
O=C(Nc1ccc(C(=O)N2CCN(c3ccc(F)cc3)CC2)cc1)c1nsc2ccccc12 | / | / | / | 16% | -15% | 6%[10.9 µM]
c1ccc(-n2ncc3c(NC4CCCC4)ncnc32)cc1 | / | / | / | 13µM* | 10µM* | -17%[10.9 µM]
O=C(/C=C/N1CCOCC1)c1cc2ccccc2o1 | 4% | 2% | -4% | 13µM* | ? | -41%
CCOC(=O)c1ccc(N2Cc3ccccc3C2)cc1O | 6% | 0% | 0% | -11% | -12% | -33%
Cc1ccc2nc(-c3ccc(NC(=O)C(F)(F)F)cc3)sc2c1 | / | / | / | 3.2µM* | 1.6µM* | -61%[10.9 µM]
FC(F)(F)c1cc(CO[C@@H]2CCCN[C@H]2c2ccccc2)cc(C(F)(F)F)c1 | -1% | 0% | -3% | ? | 20µM* | /
CC(C)c1ccc2c(c1)CC[C@H]1[C@](C)(CN)CCC[C@]21C | / | -1% | / | ? | 16µM* | -74%
Cn1c(C(=O)Nc2ccc3c(c2)OCO3)cc2sccc21 | -3% | 0% | 1% | ? | 16µM* | -52%

Assay outcomes from PubChem.
